The text below walks through data of PubChem BioAssay (NCATS).

The structures appear in SMILES notation. Records with an inconclusive call do not appear. Active and inactive are the calls of the source. Unless noted, calls come from the whole dose curve.

Test [1] in a line: Validation screen for inhibitors of Lassa infection (AID 463096). Note: % is set by controls: 0 for no effect and ±100 for the full control effect.
Test [2] can be described thus: Inducers of the Endoplasmic Reticulum Stress Response (ERSR) in human glioma: Validation (AID 504836; active = well fitted curve in the direction sought with a large enough effect; an effect the other way counts as inactive or inconclusive; note: 0% is about no effect). Put shortly: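 ERSR induction read as luciferase luminescence (Bright-Glo, 10 min at room temperature) in stably transfected human U87-MG glioma cells exposed to compounds for 16 h, using GRP78 as sensor.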
The nature of test [3]: qHTS for Inhibitors of the Functional Ribonucleoprotein Complex (vRNP) of Lassa (LASV) Arenavirus: LASV Primary Screen - GLuc reporter signal (AID 1347082; calls by dose curve; tested in HEK293 reporter line; note: series mostly up to about 57 µM; % is set by controls: 0 for no effect and ±100 for the full control effect; nearly all actives have a fitted effect of over 60% in size). Background: Quantitative high-throughput screening tests each substance at several concentrations.
The nature of test [4]: qHTS for Inhibitors of the Functional Ribonucleoprotein Complex (vRNP) of Lassa (LASV) Arenavirus: Viability assay - alamar blue signal for LASV Primary Screen (AID 1347083; calls by dose curve; tested in HEK293 reporter line; note: series mostly up to about 57 µM; % is set by controls: 0 for no effect and ±100 for the full control effect; nearly all actives have a fitted effect of over 80% in size).
Test [5] in a line: qHTS for Inhibitors of the Functional Ribonucleoprotein Complex (vRNP) of Lymphocytic Choriomeningitis Arenaviruses (LCMV): Viability assay - alamar blue signal for LCMV Primary Screen (AID 1347085; calls by dose curve; tested in HEK293 reporter line; note: series mostly up to about 57 µM; % is set by controls: 0 for no effect and ±100 for the full control effect; nearly all actives have a fitted effect of over 80% in size).
In test [6] the target is Nucleoprotein (Lymphocytic choriomeningitis virus (strain Armstrong)) (UniProt P09992). Description: qHTS for Inhibitors of the Functional Ribonucleoprotein Complex (vRNP) of Lymphocytic Choriomeningitis Arenaviruses (LCMV): LCMV Primary Screen - GLuc reporter signal (AID 1347086). Note: series mostly up to about 57 µM; % is set by controls: 0 for no effect and ±100 for the full control effect; nearly all actives have a fitted effect of over 70% in size.
Chain of Nucleoprotein (Lymphocytic choriomeningitis virus (strain Armstrong)) (P09992 whole entry, looked up): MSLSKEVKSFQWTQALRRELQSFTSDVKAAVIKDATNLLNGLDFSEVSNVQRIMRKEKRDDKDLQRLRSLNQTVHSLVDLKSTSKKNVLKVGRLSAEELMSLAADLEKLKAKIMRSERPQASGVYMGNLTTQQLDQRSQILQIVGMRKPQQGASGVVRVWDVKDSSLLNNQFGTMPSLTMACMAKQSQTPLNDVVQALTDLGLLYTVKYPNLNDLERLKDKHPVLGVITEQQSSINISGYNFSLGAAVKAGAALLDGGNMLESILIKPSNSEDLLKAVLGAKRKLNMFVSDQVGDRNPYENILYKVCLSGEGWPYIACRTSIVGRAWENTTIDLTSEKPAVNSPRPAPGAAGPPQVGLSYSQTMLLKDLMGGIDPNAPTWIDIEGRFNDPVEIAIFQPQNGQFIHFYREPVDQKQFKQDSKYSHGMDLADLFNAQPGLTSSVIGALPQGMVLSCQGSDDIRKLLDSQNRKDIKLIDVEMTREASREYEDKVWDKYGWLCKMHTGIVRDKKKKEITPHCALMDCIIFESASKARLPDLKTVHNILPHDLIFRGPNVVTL
Test [7] concerns the target Cytochrome P450 3A4 (Homo sapiens) (UniProt P08684). Description: qHTS Assay for Inhibitors and Substrates of Cytochrome P450 3A4 (AID 884; active = well fitted curve in the direction sought with a large enough effect; an effect the other way counts as inactive or inconclusive; note: potency is the fitted concentration of half-maximal effect; nearly all actives have a fitted effect of over 50% in size). Put shortly: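 Luminescent readout of luciferin produced by CYP3A4 (20 nM) dealkylation of Luciferin-PPXE, 25 uM (its KM). NADPH-driven reaction ran 60 min at RT after 10 min compound preincubation; data scaled to 57 uM ketoconazole as 100% inhibition.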

Test [8] shares this target. Description: qHTS Assay for Activators of Cytochrome P450 3A4 (AID 885; active = well fitted curve in the direction sought with a large enough effect; an effect the other way counts as inactive or inconclusive; note: nearly all actives have a fitted effect of over 65% in size). Put shortly: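 Activators are scored by enhanced luminescence from CYP3A4 conversion of luciferin-PPXE (25uM, equal to KM) to luciferin, after 60 min at RT with an NADPH-regenerating system.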
In test [9] the target is Alpha-galactosidase (Coffea arabica) (UniProt Q42656). Description: Counterscreen for Glucocerebrosidase Inhibitors: qHTS Assay for Coffee Bean alpha-Galactosidase at pH 4.5 (AID 957; active = well fitted curve in the direction sought with a large enough effect; an effect the other way counts as inactive or inconclusive;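 note: series mostly up to about 77 µM; plate controls were enzyme alone for no effect and no enzyme for full effect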). Put shortly:
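Fluorogenic qHTS at pH 4.5 (citrate buffer with Tween-20): 2 nM enzyme, 80 uM 4-MU-alpha-galactoside substrate, compound titrated 0.7 nM to 77 uM, 20 min room temperature. Glycine/NaOH stop; 4-MU read Ex 365/Em 440; Hill-equation AC50 against no-enzyme and enzyme controls.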
(The purpose of a counterscreen is to sort out artefacts and off-target activity.)

The target is the same in test [10]. The experiment in a line: Counterscreen for Glucocerebrosidase Inhibitors: qHTS Assay for Coffee Bean alpha-Galactosidase at pH 5.9 (AID 998; active = well fitted curve in the direction sought with a large enough effect; an effect the other way counts as inactive or inconclusive;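 note: plate controls were uninhibited enzyme for no effect and no-enzyme basal signal for full effect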). Summed up:
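Fluorogenic 4-MU substrate hydrolysis, 80 uM substrate and 2 nM coffee bean alpha-galactosidase, pH 5.9 citrate buffer, 20 min at room temperature, then NaOH/glycine stop. Titration 0.7 nM–77 uM, normalized to no-enzyme and enzyme controls, AC50 via Hill equation.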

Test [11] has as its target Flap endonuclease 1 (Homo sapiens) (UniProt P39748). Description: qHTS Validation Assay for the Inhibitors of Human Flap endonuclease 1 (FEN1) (AID 488816; active = well fitted curve in the direction sought with a large enough effect; an effect the other way counts as inactive or inconclusive; note: % is set by controls: 0 for no effect and ±100 for the full control effect). Put shortly: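 qHTS format: compounds and 10 nM FEN1 incubated 15 min at room temperature before adding 50 nM substrate. Cleavage followed by reads at 0 and 15 min; normalized data fitted to a four-parameter Hill curve.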

In test [12] the target is M-phase phosphoprotein 8 (Homo sapiens) (UniProt Q99549). Description: qHTS Validation Assay for Inhibitors for MPP8 Chromodomain Interactions with Methylated Histone Tails (AID 488949; active = well fitted curve in the direction sought with a large enough effect; an effect the other way counts as inactive or inconclusive;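 note: 50 nM MPP8 with 50 nM peptide preformed then compounds added for 30 min; AlphaScreen signal from MPP8 chromodomain bound to biotinylated H3K9me3 peptide; top concentration of the series differs between compounds; % is set by controls: 0 for no effect and ±100 for the full control effect; nearly all actives have a fitted effect of over 55% in size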). Put shortly:
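50 nM MPP8 + 50 nM b-H3K9me3 peptide, PBS pH 7.4/0.01% Tween-20, 30 min RT; + cpd 30 min RT; + AlphaScreen donor/Ni-chelate acceptor beads 10 ug/mL final, 30 min dark; luminescence read.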

Test [13] concerns the target Chromobox protein homolog 1 (Homo sapiens) (UniProt P83916). The experiment in a line: qHTS Validation Assay for Inhibitors of HP1-beta Chromodomain Interactions with Methylated Histone Tails (AID 488953; active = well fitted curve in the direction sought with a large enough effect; an effect the other way counts as inactive or inconclusive;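 note: loss of AlphaScreen luminescence from HP1-beta binding biotinylated H3K9me3 peptide; series mostly up to about 110 µM; % is set by controls: 0 for no effect and ±100 for the full control effect; nearly all actives have a fitted effect of over 50% in size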). Summed up:
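AlphaScreen proximity signal from streptavidin donor and nickel chelate acceptor beads (final 10 ug/mL) after 30 min dark incubation. Compounds had 30 min at room temperature with preformed complex of 50 nM HP1-beta and 50 nM b-H3(1-18)K9me3 in PBS pH 7.4 with 0.01% Tween-20.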

The nature of test [14]: Validation screen for small molecules that induce genotoxicity in human embryonic kidney (HEK293T) cells expressing luciferase-tagged ELG1 (AID 493106; active = well fitted curve in the direction sought with a large enough effect; an effect the other way counts as inactive or inconclusive; note: 0% is about no effect). Summed up:
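ELG1-luciferase reporter readout (ONE-Glo, 30 min, room temperature) after 16 hr compound treatment at 37 °C of HEK293T cells at 2,000 per well. Rising luminescence flags genotoxic stress.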

The target in test [15] is ATPase family AAA domain-containing protein 5 (Homo sapiens) (UniProt Q96QE3). Description: Validation screen for small molecules that inhibit ELG1-dependent DNA repair in human embryonic kidney (HEK293T) cells expressing luciferase-tagged ELG1 (AID 493107; active = well fitted curve in the direction sought with a large enough effect; an effect the other way counts as inactive or inconclusive; note: potency is the fitted concentration of half-maximal effect; nearly all actives have a fitted effect of over 70% in size). Put shortly: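 Luciferase read-out, ONE-Glo, 30 min at room temperature, follows 16 h co-exposure at 37 C of compound and the DNA-damaging agent 5-fluorouridine. Cells: HEK293T with ELG1-luciferase fusion, 2,000 per well, DMSO as vehicle.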
Chain of ATPase family AAA domain-containing protein 5 (Homo sapiens) (Q96QE3 whole entry, looked up, the tested form may be a part): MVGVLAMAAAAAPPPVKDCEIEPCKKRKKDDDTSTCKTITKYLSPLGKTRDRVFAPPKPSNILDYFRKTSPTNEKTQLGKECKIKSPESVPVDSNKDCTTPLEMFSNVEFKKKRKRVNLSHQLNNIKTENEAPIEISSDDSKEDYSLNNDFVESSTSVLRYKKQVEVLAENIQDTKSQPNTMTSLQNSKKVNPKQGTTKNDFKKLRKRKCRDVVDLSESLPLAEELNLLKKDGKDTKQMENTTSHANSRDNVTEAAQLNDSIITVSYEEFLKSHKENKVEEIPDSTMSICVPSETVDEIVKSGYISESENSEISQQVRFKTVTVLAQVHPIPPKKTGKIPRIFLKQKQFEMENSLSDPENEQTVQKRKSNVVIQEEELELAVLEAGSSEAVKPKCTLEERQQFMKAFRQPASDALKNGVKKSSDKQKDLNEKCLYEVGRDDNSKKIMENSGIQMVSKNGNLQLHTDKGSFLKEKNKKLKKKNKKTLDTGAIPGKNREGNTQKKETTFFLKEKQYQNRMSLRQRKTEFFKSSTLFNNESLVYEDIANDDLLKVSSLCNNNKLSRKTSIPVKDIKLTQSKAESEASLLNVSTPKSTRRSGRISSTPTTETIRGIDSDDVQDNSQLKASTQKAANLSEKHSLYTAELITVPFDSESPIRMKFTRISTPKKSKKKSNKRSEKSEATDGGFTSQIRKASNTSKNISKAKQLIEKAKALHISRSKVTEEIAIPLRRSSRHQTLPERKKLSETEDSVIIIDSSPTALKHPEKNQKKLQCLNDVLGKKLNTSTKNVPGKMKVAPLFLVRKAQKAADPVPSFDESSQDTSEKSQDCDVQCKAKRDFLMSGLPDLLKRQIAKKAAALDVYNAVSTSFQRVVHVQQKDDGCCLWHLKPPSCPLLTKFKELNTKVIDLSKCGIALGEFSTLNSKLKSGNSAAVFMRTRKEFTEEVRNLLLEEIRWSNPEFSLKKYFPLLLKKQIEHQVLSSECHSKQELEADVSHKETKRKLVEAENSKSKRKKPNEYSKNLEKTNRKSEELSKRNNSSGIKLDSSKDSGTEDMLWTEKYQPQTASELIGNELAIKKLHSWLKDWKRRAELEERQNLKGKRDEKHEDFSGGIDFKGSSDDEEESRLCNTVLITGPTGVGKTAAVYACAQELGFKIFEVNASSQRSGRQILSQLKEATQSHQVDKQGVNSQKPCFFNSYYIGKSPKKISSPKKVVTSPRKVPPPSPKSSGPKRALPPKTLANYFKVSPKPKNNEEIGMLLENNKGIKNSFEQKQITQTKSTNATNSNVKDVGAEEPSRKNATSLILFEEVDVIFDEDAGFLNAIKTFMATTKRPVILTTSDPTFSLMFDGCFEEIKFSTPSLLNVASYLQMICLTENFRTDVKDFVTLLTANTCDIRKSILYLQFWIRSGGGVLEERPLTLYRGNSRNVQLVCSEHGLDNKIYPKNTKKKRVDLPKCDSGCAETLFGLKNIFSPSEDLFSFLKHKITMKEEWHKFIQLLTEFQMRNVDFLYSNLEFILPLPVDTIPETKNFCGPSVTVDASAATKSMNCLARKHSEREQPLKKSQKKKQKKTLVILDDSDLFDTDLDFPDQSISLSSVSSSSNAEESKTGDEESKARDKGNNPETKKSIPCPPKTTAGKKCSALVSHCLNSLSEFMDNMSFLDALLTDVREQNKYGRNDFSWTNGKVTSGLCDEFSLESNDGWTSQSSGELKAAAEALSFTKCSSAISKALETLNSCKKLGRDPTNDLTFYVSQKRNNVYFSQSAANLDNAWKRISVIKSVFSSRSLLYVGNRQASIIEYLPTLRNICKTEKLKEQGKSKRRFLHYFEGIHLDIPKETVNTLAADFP

Test [16] can be described thus: Nrf2 qHTS screen for inhibitors: Validation (AID 493153; active = well fitted inhibition curve with a large enough effect in the main read-out, with a control signal flat, not every such curve was filed as active; note: potency is the fitted concentration of half-maximal effect). The following applies: Potency: luciferase luminescence; viability change: measured here: cytotoxicity max response. Put shortly:
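Concentration-response on A549 ARE_Fluc reporter cells exposed 18-24 h at 37 C, 5% CO2. Cytotoxicity read first by CellTiter-Fluor fluorescence (Ex 405/Em 525), then Nrf2 inhibition by BugLite luminescence after 15 min.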

Test [17] can be described thus: qHTS for Inhibitors of ATXN expression: Validation (AID 588378; active = well fitted curve in the direction sought with a large enough effect; an effect the other way counts as inactive or inconclusive; note: potency is the fitted concentration of half-maximal effect; nearly all actives have a fitted effect of over 75% in size). Summed up: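 Compounds were pinned onto attached HEK293 cells carrying an ATXN2-firefly luciferase construct and incubated 24 hrs at 37 degrees C. Each well then received a fluorescent viability reagent followed by luciferase substrate for end-point luminescence.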

Chain of Alpha-galactosidase (Coffea arabica) (Q42656 whole entry, looked up): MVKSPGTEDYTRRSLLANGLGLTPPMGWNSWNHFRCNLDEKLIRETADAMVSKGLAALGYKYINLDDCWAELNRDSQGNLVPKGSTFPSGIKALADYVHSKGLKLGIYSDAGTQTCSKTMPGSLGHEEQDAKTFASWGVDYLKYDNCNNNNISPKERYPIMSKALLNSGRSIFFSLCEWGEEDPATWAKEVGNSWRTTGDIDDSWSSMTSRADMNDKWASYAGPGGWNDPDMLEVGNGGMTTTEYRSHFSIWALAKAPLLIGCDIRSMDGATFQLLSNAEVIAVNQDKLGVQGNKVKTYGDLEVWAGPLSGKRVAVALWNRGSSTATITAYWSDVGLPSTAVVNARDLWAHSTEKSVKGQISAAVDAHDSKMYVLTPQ
Chain of M-phase phosphoprotein 8 (Homo sapiens) (Q99549 whole entry, looked up): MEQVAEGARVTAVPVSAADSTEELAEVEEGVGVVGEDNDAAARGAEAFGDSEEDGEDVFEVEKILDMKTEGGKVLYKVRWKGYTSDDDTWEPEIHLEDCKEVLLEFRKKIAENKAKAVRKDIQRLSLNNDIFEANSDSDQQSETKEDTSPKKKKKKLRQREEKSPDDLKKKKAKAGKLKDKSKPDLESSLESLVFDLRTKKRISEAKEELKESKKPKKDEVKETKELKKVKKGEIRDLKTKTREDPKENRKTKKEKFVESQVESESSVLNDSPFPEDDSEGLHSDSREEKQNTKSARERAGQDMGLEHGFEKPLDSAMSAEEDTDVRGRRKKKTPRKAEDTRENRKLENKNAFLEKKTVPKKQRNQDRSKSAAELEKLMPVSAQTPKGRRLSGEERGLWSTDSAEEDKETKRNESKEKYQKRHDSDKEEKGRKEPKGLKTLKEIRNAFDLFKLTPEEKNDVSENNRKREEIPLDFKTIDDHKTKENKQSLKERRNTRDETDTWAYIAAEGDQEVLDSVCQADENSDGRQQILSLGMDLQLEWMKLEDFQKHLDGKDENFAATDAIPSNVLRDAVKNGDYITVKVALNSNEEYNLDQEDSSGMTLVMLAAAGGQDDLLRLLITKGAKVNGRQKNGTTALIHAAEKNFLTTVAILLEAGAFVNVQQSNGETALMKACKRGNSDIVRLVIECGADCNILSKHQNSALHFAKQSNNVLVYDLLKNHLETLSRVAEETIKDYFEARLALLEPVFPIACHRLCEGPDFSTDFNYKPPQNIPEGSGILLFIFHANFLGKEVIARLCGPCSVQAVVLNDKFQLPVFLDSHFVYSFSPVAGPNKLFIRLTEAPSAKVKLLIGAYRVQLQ
Chain of Cytochrome P450 3A4 (Homo sapiens) (P08684 whole entry, looked up): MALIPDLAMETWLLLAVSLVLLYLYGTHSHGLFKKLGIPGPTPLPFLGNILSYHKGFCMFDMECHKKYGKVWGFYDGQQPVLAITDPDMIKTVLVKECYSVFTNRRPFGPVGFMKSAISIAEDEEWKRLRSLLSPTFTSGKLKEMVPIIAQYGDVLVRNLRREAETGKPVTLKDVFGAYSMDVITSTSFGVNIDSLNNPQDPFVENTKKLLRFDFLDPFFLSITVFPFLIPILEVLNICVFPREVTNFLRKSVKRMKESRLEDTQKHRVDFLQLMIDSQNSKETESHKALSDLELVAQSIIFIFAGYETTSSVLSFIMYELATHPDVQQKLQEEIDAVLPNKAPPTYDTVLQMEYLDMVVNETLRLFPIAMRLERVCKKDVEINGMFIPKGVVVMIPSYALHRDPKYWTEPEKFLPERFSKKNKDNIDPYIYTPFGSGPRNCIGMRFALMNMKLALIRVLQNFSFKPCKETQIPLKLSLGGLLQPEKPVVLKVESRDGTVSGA
Chain of Chromobox protein homolog 1 (Homo sapiens) (P83916 whole entry, looked up): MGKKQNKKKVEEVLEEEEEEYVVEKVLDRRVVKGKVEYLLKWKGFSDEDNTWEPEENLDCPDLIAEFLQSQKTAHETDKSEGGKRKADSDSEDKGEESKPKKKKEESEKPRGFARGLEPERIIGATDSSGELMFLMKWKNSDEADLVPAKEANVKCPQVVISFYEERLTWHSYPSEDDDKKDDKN
Chain of Flap endonuclease 1 (Homo sapiens) (P39748 whole entry, looked up): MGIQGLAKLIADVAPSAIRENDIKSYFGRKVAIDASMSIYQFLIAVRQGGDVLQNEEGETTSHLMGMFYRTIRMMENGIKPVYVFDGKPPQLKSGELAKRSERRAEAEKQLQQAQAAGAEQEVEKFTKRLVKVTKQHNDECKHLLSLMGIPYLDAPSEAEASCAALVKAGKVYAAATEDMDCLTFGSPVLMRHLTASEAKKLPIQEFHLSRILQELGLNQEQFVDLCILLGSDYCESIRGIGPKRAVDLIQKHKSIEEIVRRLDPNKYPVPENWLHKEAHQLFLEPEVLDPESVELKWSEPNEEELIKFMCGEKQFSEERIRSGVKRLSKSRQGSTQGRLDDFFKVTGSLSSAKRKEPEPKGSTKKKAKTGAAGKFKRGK

`OCC1NCC(O)C(O)C1O` (stereo not given): the Potency entry in test [1], in [3], in [4], in test [5] and in [6] was “inactive” throughout. The result in test [2] was inactive.
Regarding `NC1(C(=O)O)CCc2cc(C(=O)O)ccc21` (stereo not given), the Potency entry in [1], in test [3], in [4], in test [5] and in [6] was “inactive” each time. Moreover, in test [2], the result was inactive.
Take `COC(=O)[C@H]1[C@H]2C[C@H]3c4[nH]c5ccccc5c4CCN3C[C@H]2CC[C@@H]1O`: the Potency result in test [1], in test [3], in [4], in test [5] and in test [6] was “inactive” throughout. The compound was called inactive in test [2].
In the case of `Brc1c(Br)c(Br)c2n[nH]nc2c1Br`, the Potency was 3.16 µM (active) in [7], 25.9 µM (active) in [15], 18.4 µM (active) in [16] and 28.2 µM (active) in test [17]. For the same compound, the Potency entry in [8], in test [1], in [11], in test [12], in test [13] and in test [3] was “inactive” throughout. Moreover, the Potency entry in test [4], in test [5] and in test [6] was “inactive” in each case. Besides, the result in test [9], in test [10], in test [14] and in test [2] was inactive. Further, the viability change in [16] is -14.6%.
Regarding `NC(Cc1cccc(-c2ccccc2CP(=O)(O)O)c1)C(=O)O` (stereo not given), the Potency entry in test [1], in test [3], in test [4], in test [5] and in test [6] was “inactive” throughout. Besides, the compound was classed as inactive in test [2].
On to `CC(=O)N[C@H](C(=O)O)C(C)(C)SN=O`, for which the Potency result in [1], in test [3], in [4], in test [5] and in test [6] was “inactive” throughout. In addition, the compound was called inactive in test [2].
Consider `CC1CCN=C(N)S1` (stereo not given), for which the Potency entry in test [1], in [3], in [4], in [5] and in [6] was “inactive” each time. In addition, the call in test [2] was inactive.
Regarding `CCCCCCCCCCCCCCCCCC(=O)OC(CC(=O)O)C[N+](C)(C)C` (stereo not given), the Potency entry in test [1], in test [3], in [4], in test [5] and in test [6] was “inactive” throughout. Moreover, the result in test [2] was inactive.
Consider `C[C@@H](CN1CCC(Cc2ccccc2)CC1)[C@@H](O)c1ccc(O)cc1`, for which the Potency result in [1], in [3], in test [4], in test [5] and in [6] was “inactive” throughout. In addition, the compound was called inactive in test [2].
For `NC(N)=N[C@@H](CCC(=O)O)C(=O)O`, the Potency entry in [1], in test [3], in test [4], in test [5] and in test [6] was “inactive” throughout. Moreover, the call in [2] was inactive.
For the compound `C=CCN1CCc2c(cc(O)c(O)c2Br)[C@@H](c2ccccc2)C1`, the Potency result in test [1], in test [3], in [4], in test [5] and in [6] was “inactive” in each case. In test [2], the compound was classed as inactive.
In the case of `O=C(O)[C@@H]1C[C@H](C(=O)O)N1`, the Potency result in [1], in [3], in test [4], in test [5] and in test [6] was “inactive” in each case. Moreover, the call in test [2] was inactive.
With `CC1CCN(CC[C@H]2CCCN2S(=O)(=O)c2cccc(O)c2)CC1`, the Potency entry in [1], in [3], in test [4], in test [5] and in test [6] was “inactive” throughout. Also, the call in test [2] was inactive.
